The values that follow come from ChEMBL document CHEMBL4513216, “Probing the Open Global Health Chemical Diversity Library for Multistage-Active Starting Points for Next-Generation Antimalarials” (ACS Infect Dis, 2020).

Structures are written as SMILES. Hit rate of the full screen: of about 69,000 compounds, about 8,600 (12%) showed an effect of 50% or more. This is one part of a sample in which strong results are shown more often than they occur.

This test concerns Plasmodium berghei. The test can be described thus: Screen against P. berghei liver stage (PbLuc), transformed with Luciferase, at 10uM. The test is classed as functional, HepG2. The settings on record: tested at 10 uM.
Regarding `CCNC(=O)Nc1ncc(-c2cccnc2)s1`, the INHIBITION was 4.41%. On to `CCc1cnc2c(c1Nc1ccc3c(c1)OCO3)c(=O)n(C)c(=O)n2C`, for which the INHIBITION came to 4.35%. Turning to `Cc1cc(C(=O)N2CC[C@H]3[C@H](C[C@@H](CN4CCCC4)N3C)C2)c(C)o1`, the INHIBITION is 39.5%. In the case of `CCN(CC1CCOC1)C(=O)Nc1ccc(OCC(F)(F)F)nc1` (stereo not given), the INHIBITION was determined as -1.885%. Under `Cc1cc(NCc2ccc(N3CCNC(=O)C3)cc2)nc(C)n1` stands 61.8%; under `Cc1ccc(C(=O)NCCC2CN(C3CCCC3)CCO2)c(C)c1` (stereo not given), 66.8%. With `O=C(O)C1(O)CCN(c2ccnc3c(C(F)(F)F)cccc23)CC1`, the INHIBITION amounted to -48.4%. In the case of `CN1CCN(C=C2N=C(c3cc(-c4ccc(F)cc4)n[nH]3)ON2)CC1`, the INHIBITION is 50.5%. Take `O=C(NCC1CC1)[C@H]1C[C@H]2CN(C(=O)NCC3CCCCC3)C[C@@H]1O2`: the INHIBITION is listed as 20.1%. Take `FC(F)(F)c1ccc(-c2cnc(C3CCCN3)cn2)cc1` (stereo not given): the INHIBITION was determined as 34.675%. On to `CC(C)c1nc2n(n1)CC(Nc1ncnc3ccccc13)CC2` (stereo not given), for which the INHIBITION worked out at 80.5%. For the molecule `CCc1ncc(CN2CCN(c3cc(NC4CC4)nc(N)n3)CC2)cn1`, the INHIBITION is -55%. Under `Cc1cc(-c2n[nH]c3c2CN(S(=O)(=O)c2ccsc2)CC3)c(C)o1` stands 54.4%. Consider `COc1c(C(=O)NCC2CCCO2)nnn1Cc1ccccc1` (stereo not given), for which the INHIBITION is recorded as -14.7%.

Take `Cc1cnn(CC(C)NCc2ccncc2)c1` (stereo not given): the INHIBITION is -17.6%.

For `CCc1c(C(=O)N2CCCN(C(C)=O)CC2)cnn1C(C)(C)C`, the INHIBITION was 44.3%. As to `COc1ccc(Oc2ncccc2NC(=O)N2CCOCC2)cc1`, the INHIBITION is on record as 55.5%. Next, `CC(C)(C)C(=O)N1CCC2(CNS(=O)(=O)c3cnccc3O2)C1` (stereo not given): 53.2%; `Cn1ccnc1N1CCN(C(=O)Cc2ccc(Cl)cc2)CC1`: -17.2%.

`CC(NC(=O)Nc1ccc(N2CCCC2)nc1)c1nncn1C` (stereo not given): the INHIBITION is 9.54%. As for `CC(C)CCN1C[C@@H]2C[C@H](C(=O)NCC(C)C)[C@H](C1)O2`, the INHIBITION is recorded as 61.3%. Turning to `CCOCCN1C[C@@H]2CCCO[C@@H]2[C@H](NC(=O)c2cnoc2C)C1`, the INHIBITION is reported as 32.1%.

As to `COC(=O)c1cccc(S(=O)(=O)NC(=O)COC2CCCCC2)c1`, the INHIBITION is on record as 38.8%. Regarding `Cn1cc(C[C@H]2[C@H](N3CCOCC3)CCN2C2CCOCC2)cn1`, the INHIBITION was 0.804%. Under `CC(=O)NCC(=O)N1C[C@@H]2CC[C@H](Oc3ccccc3Cl)[C@@H]2C1` stands 30.8%. Consider `COCCNC(=O)[C@H]1C[C@@H]2CCN(Cc3ccncc3)C[C@H]2O1`, for which the INHIBITION stood at -1.36%. For `Cc1nc(C)n(CC2CCCN2Cc2cn3cc(Cl)ccc3n2)n1` (stereo not given), the INHIBITION was found to be 15.3%.

For the molecule `O=c1[nH]c(NCc2cccc(-c3ccccc3)c2)nc2c1CCNC2`, the INHIBITION is 21.9%. Regarding `O=C(O)CNC(=O)Cc1csc(-c2cccc(Cl)c2)n1`, the INHIBITION is given as 44.9%.

Regarding `CCN(C)c1ncnc2c1CCN(C(=O)c1ccsc1)CC2`, the INHIBITION came out at 14.9%.

For `COc1cc(F)ccc1C(C(=O)O)N(C)Cc1ccon1` (stereo not given), the INHIBITION was found to be -66.4%.

`Cc1ccc(N2CCCC(Nc3nn4cc(C)nc4s3)C2)nn1` (stereo not given): the INHIBITION turned out to be -17.7%.

On to `NC(=O)N1CC[C@@H]2O[C@@H](COCC(=O)N3CCCC3)CC[C@@H]21`, for which the INHIBITION amounted to 15.4%.

For the molecule `CCOCC(O)CN1CCN(C(=O)c2cccc(OC)c2)CC1` (stereo not given), the INHIBITION is given as -33.7%. Turning to `Fc1cnc(N2CCCC3(COCCN(c4nccs4)C3)C2)nc1` (stereo not given), the INHIBITION is listed as 29.4%. Regarding `CN(C)c1ncc(-c2cc(C(=O)NC(C)(C)CO)n(CC3CC3)c2)cn1`, the INHIBITION is listed as -21.1%.

For `c1coc(CN2CCC3(CC2)COCCN(CCN2CCCC2)C3)c1`, the INHIBITION is on record as 0.923%.

`O=C(c1cc(-c2cccs2)cs1)N1CCOCC1`: the INHIBITION was determined as -132%. Turning to `CN1CCC(c2n[nH]c(=O)n2CC2CCCCC2)CC1`, the INHIBITION is recorded as 40.6%. Under `CN1CCC2(CC1)CN(C(=O)c1ccncc1)Cc1ccccc12` stands 57.9%. As to `Cc1nc(CN2CCN(c3cc(CCN)ncn3)CC2)cs1`, the INHIBITION is on record as 17.2%. Consider `Cc1cnn(CC2CN(CCCc3nc4ccccc4o3)CCO2)c1` (stereo not given), for which the INHIBITION is given as -12.1%. Take `O=C(c1ccoc1)N1CCCC2(CCC(=O)N2Cc2ccncc2)C1` (stereo not given): the INHIBITION was 51.2%. `CCc1nnsc1C(=O)N1CCCN(Cc2ccc(F)cc2)CC1`: the INHIBITION stood at -0.219%.

For the molecule `Cc1cc(NC(=O)CN2CCn3c(nnc3C(C)C)C2)on1`, the INHIBITION was found to be -0.219%. Take `CCCN1CCC(CC(=O)N(C)CC(=O)c2ccc(O)cc2)CC1`: the INHIBITION is on record as 56.1%. For `Cc1nc(-c2ccsc2)ccc1C(=O)NCCN1CCN(C)CC1`, the INHIBITION was 18.515%. Take `CCC(=O)NCC(CC)Oc1cccc(F)c1` (stereo not given): the INHIBITION came to 23%. For the molecule `CCN(C(=O)Nc1nncs1)C(C)c1cccc(OC)c1` (stereo not given), the INHIBITION is recorded as -5.22%. Regarding `CN(Cc1ccc(F)cc1)S(=O)(=O)N1CCOCC1`, the INHIBITION came to -8.005%. Consider `CCCC(=O)NC1CCCN(Cc2cccs2)C1` (stereo not given), for which the INHIBITION was 7.24%. Take `COc1ccccc1-c1nccnc1C1CCN(C(C)=O)CC1`: the INHIBITION came to 10%. As for `CC(C)(C)C(=O)N[C@H]1CC[C@H](Nc2nccc(-c3ccncc3)n2)C1`, the INHIBITION amounted to 18.7%. Under `Clc1ccccc1CN1CCc2nc(C3CCCCN3)ncc2C1` (stereo not given) stands 43.2%.

In the case of `CS(=O)(=O)N1CC[C@@H]2[C@@H](CCC(=O)N2CCC2=CCCCC2)C1`, the INHIBITION was determined as 19.4%. Turning to `O=C(CN1CCC[C@H]1C(=O)O)NCCOc1cccc(Cl)c1`, the INHIBITION stood at 16.1%. Next, `COCCNCc1ccc(OCC(=O)NC(C)(C)C)cc1`: 51.6%; `Cc1ccccc1-c1cncc(C2CCN(CCO)CC2)n1`: 38.2%. In the case of `CC(C)NC(=O)CC1COC2(CCN(Cc3ccccc3)CC2)C1` (stereo not given), the INHIBITION is 21.6%. Consider `CNS(=O)(=O)c1cccc(C(C)NCc2ccccc2OC)c1` (stereo not given), for which the INHIBITION was -9.93%.

With `Cn1cnc(S(=O)(=O)NCC(C)(O)c2ccc3c(c2)OCO3)c1` (stereo not given), the INHIBITION amounted to 52.5%. `O=C(C1CCCO1)N1C[C@@H]2CCN(c3cnccn3)C[C@@H]2C1` (stereo not given in full): the INHIBITION was 28.4%. Consider `CN(C)CCCNCCC(c1ccccc1)C1CCOC(C)(C)C1` (stereo not given), for which the INHIBITION was 16.1%. Under `CCc1cc(N2CCC(NCCc3nc(C)c(C)s3)CC2)nc(C)n1` stands 30.3%; under `Cc1cc(N2CCN(C(=O)[C@@H]3C[C@H]4C=C[C@@H]3C4)CC2)nc2ccccc12`, -13.2%. Consider `CNC(=O)c1cn2cc(-c3cccc(Cl)c3)n(CC=C(C)C)c(=O)c2n1`, for which the INHIBITION worked out at 76.7%. With `O=C(C1CCCN(Cc2ccccc2)C1)N1CCc2sccc2C1` (stereo not given), the INHIBITION is 48.8%. Under `Clc1ccccc1Cn1cc(CNC2CCc3ncnn3C2)cn1` (stereo not given) stands -12.1%. Next, `CCSC(C)C(=O)N1CCC(c2nn(C)c(=O)n2-c2ccccc2)CC1` (stereo not given): 63.7%; `Cc1ccoc1C(=O)NCc1ccnc(OCC(F)(F)F)c1`: -23.593%.
